“And” between values parts separate entries of the source, which are not always exact repeats. Equal values may be shown once. Records with an inconclusive call do not appear. More than one record can exist for a structure, and the calls need not agree. The source made the active and inactive calls. Unless noted, calls follow the shape of the full dose curve.
Columns and labels:
[1] = Nuclear factor erythroid 2-related factor 2/antioxidant responsive element (Nrf2/ARE) small molecule agonists: qHTS cell viability counter screen in human keratinocytes (AID 1919968; active = well fitted curve in the direction sought with a large enough effect in the repeat runs; an effect the other way counts as inactive or inconclusive; also: nearly all actives have a fitted effect of over 55% in size; also: potency is read from the fitted curve at half-maximal effect)
Procedure, shortened: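 Viability counter-screen: KeratinoSens reporter cells, DMSO-delivered compounds, 23 h at 37 C, CellTiter-Fluor fluorescence.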

[2] = Nuclear factor erythroid 2-related factor 2/antioxidant responsive element (Nrf2/ARE) small molecule agonists: luciferase reporter gene qHTS assay in human keratinocytes (AID 1919969); also: nearly all actives have a fitted effect of over 35% in size; also: potency is read from the fitted curve at half-maximal effect
[3] = biological target: KiSS-1 receptor (Homo sapiens) (UniProt Q969F8); experiment: Human kisspeptin (KISS1R) small molecule agonists, calcium flux assay in KISS1R-HEK293 cells (AID 1920064; active = well fitted curve in the direction sought with a large enough effect in the repeat runs; an effect the other way counts as inactive or inconclusive)
Chain of KiSS-1 receptor (Homo sapiens) (Q969F8 whole entry, looked up): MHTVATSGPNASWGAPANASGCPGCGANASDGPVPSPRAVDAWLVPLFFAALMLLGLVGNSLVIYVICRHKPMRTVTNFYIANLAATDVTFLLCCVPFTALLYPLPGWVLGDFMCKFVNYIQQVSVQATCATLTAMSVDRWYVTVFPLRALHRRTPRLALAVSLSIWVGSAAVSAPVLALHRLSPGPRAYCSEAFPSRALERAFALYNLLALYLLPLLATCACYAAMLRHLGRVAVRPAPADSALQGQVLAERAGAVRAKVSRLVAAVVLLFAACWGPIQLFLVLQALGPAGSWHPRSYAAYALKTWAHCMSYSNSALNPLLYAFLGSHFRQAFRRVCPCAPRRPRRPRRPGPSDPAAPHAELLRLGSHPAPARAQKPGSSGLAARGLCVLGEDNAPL
Procedure, shortened: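 Intracellular calcium mobilization in KISS1R-HEK293 cells was recorded by fluorescence (Ex/Em 480/540) for 3 min following compound addition to cells pre-loaded 1 h with calcium dye.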

[4] = G protein-coupled receptor (GPCR) small molecule agonists, calcium flux assay: HEK293 wild type cell line counter screen (AID 1920065)
Procedure, shortened: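 In this agonist-mode screen, ATP is the positive control and DMSO the vehicle. Cells grow 18 h before a 1 h dye incubation at 37 C; signal is taken at Ex/Em 480/540 over 3 min.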

[5] = p53 small molecule agonists, cell-based qHTS assay with human liver microsomes (AID 1963577);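 also: p53 response element beta-lactamase reporter cells with liver microsomes plus NADPH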
Procedure, shortened: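 p53RE-bla cells; 5 h settle, 37 C/5% CO2; cpd + HLM 0.5 mg/mL + NADPH 0.5 mg/mL (final); 16 h 37 C; LiveBLAzer 2 h RT dark; fluorescence readout.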

[6] = p53 small molecule agonists, cell-based qHTS assay with rat liver microsomes (AID 1963578)
Procedure, shortened: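 Rat liver microsome activation: microsomes 0.5 mg/mL, NADPH 0.5 mg/mL final; p53RE-bla cells, 16 h 37 C; LiveBLAzer readout, 2 h RT dark.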

[7] = p53 small molecule agonists, cell-based qHTS assay with human liver microsomes: qHTS cell viability counter screen (AID 1963579); also: nearly all actives have a fitted effect of over 45% in size; also: potency is read from the fitted curve at half-maximal effect
Procedure, shortened: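 Luminescent CellTiter-Glo read-out, 30 min at room temperature, gauged cytotoxicity in p53RE-bla cells exposed 16 h at 37 C to DMSO-dissolved compounds with metabolic activation by human liver microsomes and NADPH, each 0.5 mg/mL final.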

[8] = p53 small molecule agonists, cell-based qHTS assay with rat liver microsomes: qHTS cell viability counter screen (AID 1963580); also: nearly all actives have a fitted effect of over 45% in size
Procedure, shortened: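 p53RE-bla HCT-116 cells were exposed 16 h at 37 C to compounds with rat liver microsomes (0.5 mg/mL) and NADPH (0.5 mg/mL). Viability was measured in the same wells as ATP content by CellTiter-Glo luminescence.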

[9] = p53 small molecule agonists, cell-based qHTS assay: qHTS cell viability counter screen (AID 1963581); also: nearly all actives have a fitted effect of over 45% in size; also: potency is read from the fitted curve at half-maximal effect
Procedure, shortened: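 Compounds are pinned onto HCT-116 p53RE-bla cells and left 16 h at 37 C. Following the reporter FRET read, ATP is quantified by CellTiter-Glo luminescence after 30 min at room temperature.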

[10] = p53 small molecule agonists, cell-based qHTS assay (AID 1963582; active = well fitted activation curve with a large enough effect in the signal ratio in the repeat runs, not every such curve was filed as active; the % refers to the signal ratio)
Procedure, shortened: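 Agonist activity was scored from beta-lactamase FRET fluorescence in p53RE-bla cells treated 16 h at 37 C with compounds in DMSO, substrate incubation being 2 h at room temperature.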

[11] = biological target: 5-hydroxytryptamine receptor 2A (Homo sapiens) (UniProt P28223); experiment: 5-hydroxytryptamine receptor 2A (HTR2A) small molecule antagonists, cell-based qHTS assay (AID 1963586); also: nearly all actives have a fitted effect of over 45% in size
Chain of 5-hydroxytryptamine receptor 2A (Homo sapiens) (P28223 whole entry, looked up): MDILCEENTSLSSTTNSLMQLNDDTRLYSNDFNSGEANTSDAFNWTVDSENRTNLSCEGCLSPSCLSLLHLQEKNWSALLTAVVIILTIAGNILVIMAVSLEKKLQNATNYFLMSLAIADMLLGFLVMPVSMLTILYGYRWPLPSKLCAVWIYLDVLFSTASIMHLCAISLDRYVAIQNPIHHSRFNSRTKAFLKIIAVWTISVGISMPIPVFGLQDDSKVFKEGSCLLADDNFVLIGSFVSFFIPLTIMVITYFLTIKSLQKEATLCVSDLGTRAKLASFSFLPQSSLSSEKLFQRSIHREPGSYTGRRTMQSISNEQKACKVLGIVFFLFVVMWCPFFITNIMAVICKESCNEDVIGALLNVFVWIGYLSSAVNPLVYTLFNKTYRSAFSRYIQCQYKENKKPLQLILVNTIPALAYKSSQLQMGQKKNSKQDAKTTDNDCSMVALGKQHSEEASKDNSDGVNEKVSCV
Procedure, shortened: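 Antagonist-mode intracellular calcium assay: DOI (4 nM) added after 5 min compound pre-incubation at room temperature to dye-loaded HTR2A-CHO cells. Fluorescence followed for 3 min, sampled every second.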

[12] = biological target: 5-hydroxytryptamine receptor 2A (Homo sapiens) (UniProt P28223); experiment: 5-hydroxytryptamine receptor 2A (HTR2A) small molecule agonists, cell-based qHTS assay (AID 1963587); also: nearly all actives have a fitted effect of over 30% in size; also: potency is read from the fitted curve at half-maximal effect
Procedure, shortened: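 CHO cells stably expressing human HTR2A, plated 18 h, loaded with calcium dye 1 h at 37 C. Agonist mode: compounds added and intracellular calcium fluorescence recorded kinetically for 2 min at 1 sec intervals.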

[13] = biological target: Muscarinic acetylcholine receptor M1 (Homo sapiens) (UniProt P11229); experiment: Cholinergic receptor muscarinic 1 (CHRM1) small molecule antagonists, cell-based qHTS assay (AID 1963588); also: nearly all actives have a fitted effect of over 40% in size; also: potency is read from the fitted curve at half-maximal effect
Chain of Muscarinic acetylcholine receptor M1 (Homo sapiens) (P11229 whole entry, looked up): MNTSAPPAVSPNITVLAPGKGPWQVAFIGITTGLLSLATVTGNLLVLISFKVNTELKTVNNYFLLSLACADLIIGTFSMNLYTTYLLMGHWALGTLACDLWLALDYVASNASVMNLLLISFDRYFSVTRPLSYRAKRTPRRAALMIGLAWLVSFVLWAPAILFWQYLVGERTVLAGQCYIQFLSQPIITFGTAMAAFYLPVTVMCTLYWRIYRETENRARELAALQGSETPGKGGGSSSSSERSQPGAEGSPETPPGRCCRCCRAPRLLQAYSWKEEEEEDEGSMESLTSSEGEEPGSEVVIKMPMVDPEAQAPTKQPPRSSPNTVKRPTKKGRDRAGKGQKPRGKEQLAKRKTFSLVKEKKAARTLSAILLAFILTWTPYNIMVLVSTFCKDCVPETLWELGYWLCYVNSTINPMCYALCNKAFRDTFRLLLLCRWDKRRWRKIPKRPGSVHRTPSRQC
Procedure, shortened: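 CHRM1-CHO calcium-flux assay, antagonist mode. Cells were seeded 18 h, dye-loaded 1 h at 37 C and given compound for 5 min at RT, then acetylcholine was added at 50nM. FDSS fluorescence was read 3 min; 15 concentrations, three runs.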

[14] = biological target: Muscarinic acetylcholine receptor M1 (Homo sapiens) (UniProt P11229); experiment: Cholinergic receptor muscarinic 1 (CHRM1) small molecule agonists, cell-based qHTS assay (AID 1963589); also: nearly all actives have a fitted effect of over 35% in size
Procedure, shortened: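 Stable CHRM1-CHO cells (human receptor) were incubated 18 h, dye-loaded for 1 h at 37 C and exposed to test compounds for agonist activity, with calcium-dependent fluorescence followed kinetically.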

[15] = cAMP Responsive Elements (CRE) small molecule agonists, cell-based qHTS assay (AID 1963590)
Procedure, shortened: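 FRET-based beta-lactamase readout (LiveBLAzer B/G, 2 h RT) quantified CRE activation in HEK 293T CRE-bla cells after 3 h treatment with DMSO-dissolved compounds.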

[16] = cAMP Responsive Elements (CRE) small molecule antagonists, cell-based qHTS assay (AID 1963591; active = well fitted inhibition curve with a large enough effect in the signal ratio in the repeat runs, not every such curve was filed as active; the % refers to the signal ratio)
Procedure, shortened: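 qHTS in CRE-bla HEK 293T cells: compound in DMSO, then 0.25 uM NKH477 (final), 3 h at 37 °C/5% CO2; beta-lactamase FRET read-out after 2 h substrate incubation.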

[17] = biological target: Beta-2 adrenergic receptor (Homo sapiens) (UniProt P07550); experiment: Adrenergic beta2 receptor (ADRB2) small molecule antagonists, cell-based qHTS assay (AID 1963592); also: series mostly up to about 92 µM; nearly all actives have a fitted effect of over 50% in size
Chain of Beta-2 adrenergic receptor (Homo sapiens) (P07550 whole entry, looked up): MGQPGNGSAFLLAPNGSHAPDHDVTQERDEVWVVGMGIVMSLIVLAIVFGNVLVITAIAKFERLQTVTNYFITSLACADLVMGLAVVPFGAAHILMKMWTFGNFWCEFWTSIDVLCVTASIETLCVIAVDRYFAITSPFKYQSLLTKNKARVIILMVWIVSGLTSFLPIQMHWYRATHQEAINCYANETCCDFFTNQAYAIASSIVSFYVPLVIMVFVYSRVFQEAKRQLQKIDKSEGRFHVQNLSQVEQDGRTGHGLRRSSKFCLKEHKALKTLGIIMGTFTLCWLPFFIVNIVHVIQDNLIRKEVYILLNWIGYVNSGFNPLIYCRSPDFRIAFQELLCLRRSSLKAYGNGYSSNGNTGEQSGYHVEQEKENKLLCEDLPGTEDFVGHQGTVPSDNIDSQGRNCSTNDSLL
Procedure, shortened: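 Cells (CHO, stable ADRB2 overexpression) incubated 18-20hr at 37C; compounds added from DMSO; agonist mix (1nM isoproterenol, 100uM IBMX, 25uM Ro-20-1724) added; 0.5hr RT; d2-cAMP and anti-cAMP-cryptate added; 1hr RT; 665/615 nm read.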

[18] = biological target: Beta-2 adrenergic receptor (Homo sapiens) (UniProt P07550); experiment: Adrenergic beta2 receptor (ADRB2) small molecule agonists, cell-based qHTS assay (AID 1963593);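 also: CHO cells stably overexpressing human ADRB2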
Procedure, shortened: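 CHO cells stably over-expressing ADRB2 were plated overnight at 37C, then dosed with compounds plus a stimulation mix containing 100uM IBMX and 25uM Ro-20-1724 for 0.5hr at room temperature. cAMP was measured by HTRF competition, 1hr.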

[19] = biological target: D(2) dopamine receptor (Homo sapiens) (UniProt P14416); experiment: Dopamine D2 receptor (DRD2) small molecule agonists, cell-based qHTS assay (AID 1963594); also: nearly all actives have a fitted effect of over 35% in size
Chain of D(2) dopamine receptor (Homo sapiens) (P14416 whole entry, looked up): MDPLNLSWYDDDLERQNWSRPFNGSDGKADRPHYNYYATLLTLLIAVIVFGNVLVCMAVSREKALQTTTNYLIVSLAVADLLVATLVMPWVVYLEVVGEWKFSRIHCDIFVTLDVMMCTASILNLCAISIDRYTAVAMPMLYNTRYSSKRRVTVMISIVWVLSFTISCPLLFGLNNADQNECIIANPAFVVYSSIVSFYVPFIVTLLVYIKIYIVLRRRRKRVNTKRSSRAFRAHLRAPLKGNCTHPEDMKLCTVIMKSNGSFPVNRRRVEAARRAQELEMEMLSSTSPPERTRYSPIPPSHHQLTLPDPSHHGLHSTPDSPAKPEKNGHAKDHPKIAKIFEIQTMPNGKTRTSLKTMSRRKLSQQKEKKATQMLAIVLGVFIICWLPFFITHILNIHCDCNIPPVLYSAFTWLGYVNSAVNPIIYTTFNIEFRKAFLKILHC
Procedure, shortened: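 HEK293 cells stably expressing human DRD2, pre-treated with PDE inhibitor Ro20-1724 (0.1 mM final) and compound 10 min at room temperature, then stimulated with NKH477 (200nM […]) for 30 min. cAMP read by HTRF (665/620 nm).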

[20] = biological target: D(2) dopamine receptor (Homo sapiens) (UniProt P14416); experiment: Dopamine D2 receptor (DRD2) small molecule antagonists, cell-based qHTS assay (AID 1963595; active = well fitted inhibition curve with a large enough effect in the signal ratio in the repeat runs, with a control signal flat; the % refers to the signal ratio)
Procedure, shortened: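 In this cell-based antagonist screen, compounds act for 10 min at room temperature before a 30 min challenge with 12 nM quinpirole and 200 nM NKH477. cAMP is quantified by HTRF competition in DRD2-HEK293 cells containing 0.1 mM Ro20-1724.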

Measured: Potency

c1cc(-c2ccncc2)ccn1
inactive: all assays above

CCCCCCCC(=O)OCC(COC(=O)CCCCCCC)OC(=O)CCCCCCC
not listed: [3] | [4] | [17]
inactive: all other assays above

CC(C)C(=O)Nc1ccc([N+](=O)[O-])c(C(F)(F)F)c1
inactive: [1] | [2] | [4] | [7] | [8] | [9] | [17] | [18] | [19] | [20]

O=c1cc[nH]c(=S)[nH]1
inactive and 793 nM (active): [7]
not listed: [3] | [4] | [11] | [18] | [19]
inactive: all other assays above

O=C(O)Cc1cccc2ccccc12
inactive: all assays above

Nc1ccn([C@H]2CC[C@@H](CO)O2)c(=O)n1
not listed: [19] | [20]
inactive: all other assays above

CCCC(CCC)C(=O)O
inactive: [1] | [2] | [4] | [15] | [16] | [17] | [18] | [19] | [20]

CCCCOC(=O)CCCCCCCCC(=O)OCCCC
not listed: [3] | [4] | [18]
inactive: all other assays above

CC1Cc2ccccc2N1NC(=O)c1ccc(Cl)c(S(N)(=O)=O)c1 (stereo not drawn)
not listed: [11] | [12] | [13] | [14] | [16] | [19] | [20]
inactive: all other assays above

CC(C)=CCC/C(C)=C\CO
not listed: [11] | [12] | [13] | [14]
inactive: all other assays above

NC(=S)NNC(N)=S
not listed: [17]
inactive: all other assays above

CCCCCNCCCCC
not listed: [10]
inactive: all other assays above

C=C(C)C(=O)Nc1ccc(Cl)c(Cl)c1
active: [2] 55 µM and 43.1 µM
not listed: [18] | [19]
inactive: all other assays above

Cc1cnc(NC(=O)C2=C(O)c3ccccc3S(=O)(=O)N2C)s1
not listed: [11] | [12] | [13] | [14]
inactive: all other assays above

Cc1ccc(S(=O)(=O)O)cc1C
not listed: [13]
inactive: all other assays above

CC1(C)[C@@H](O[C@H]2O[C@H](C(=O)O)[C@@H](O)[C@H](O)[C@H]2O[C@@H]2O[C@H](C(=O)O)[C@@H](O)[C@H](O)[C@H]2O)CC[C@]2(C)[C@H]3C(=O)C=C4[C@@H]5C[C@@](C)(C(=O)O)CC[C@]5(C)CC[C@@]4(C)[C@]3(C)CC[C@@H]12
not listed: [11] | [12] | [13] | [14] | [18]
inactive: all other assays above

CCCCCC(N)=O
not listed: [3] | [4] | [18]
inactive: all other assays above

O=S1(=O)CC=CC1
37.6 µM (active) and inactive: [12]
inactive: all other assays above

C=CC(=O)OCCCCCCCC(C)C
inactive: all assays above

O=S(=O)(O)c1ccc2cc(O)ccc2c1
not listed: [19]
inactive: all other assays above

COCC(=O)O
8.63 µM (active) and inactive: [13]
not listed: [16] | [18]
inactive: all other assays above

C=CCc1ccc(OC)c(OC)c1
not listed: [18]
inactive: all other assays above

CC(=O)OC(C)(C)C1CC=C(C)CC1 (stereo not drawn)
not listed: [14]
inactive: all other assays above

C#CC1(O)CC[C@H]2[C@@H]3CCC4=CCCC[C@@H]4[C@H]3CC[C@@]21C (stereo partly drawn)
54.9 µM (active) and inactive: [12]
27.3 µM (active) and inactive: [1]
40.8 µM (active) and inactive: [9]
inactive: all other assays above

CN/C(=C\[N+](=O)[O-])NCCSCc1csc(CN(C)C)n1
not listed: [11] | [12] | [13] | [14] | [17] | [18]
inactive: all other assays above

C=CCOC(=O)C(=C)C
inactive: all assays above

NC(N)=O
not listed: [3] | [5] | [6] | [7] | [10]
inactive: all other assays above

C=CCCCCCCCCC(=O)O
not listed: [15]
inactive: all other assays above

OC[C@H]1O[C@@H](Oc2ccc(O)cc2)[C@H](O)[C@@H](O)[C@@H]1O
not listed: [15] | [16]
inactive: all other assays above

O=C1CCCCCCCCCCCN1
inactive: all assays above

CCCCC/C(C=O)=C\c1ccccc1
not listed: [19]
inactive: all other assays above
